The list shows a part of the results. Unmarked numbers belong to inactive results.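 How the source made its calls: active means activation of at least 7% in one or more replicates; inactive means the rest.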
Experiment: activation of alpha-dystroglycan glycosylation – single concentration, Pro5-aDG cells, confirmation (AID 651671);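 further: cells exposed to compound for two days before detection; 0% = DMSO-treated Pro5 cells and 100% = DMSO-treated B10-LARGE cells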
Conditions: alpha-DG glycosylation, IIH6 AlphaLISA, stronger effect = higher value, screened at 10 µM (by protocol), scaled to LARGE-overexpressing B10 cells as 100%

CNCC(O)c1cc(F)c(OCc2ccccc2)c(OCc2ccccc2)c1F (stereo unspecified)
activation: 4%

Reference: PubChem BioAssay AID651671 (Sanford-Burnham Center for Chemical Genomics, 2012)
